In experiment [1] the target is Lysosomal acid glucosylceramidase (Homo sapiens) (UniProt P04062). The experiment is described as follows: Glucocerebrosidase-p2 (AID 348; in the data active means potency below about 10 µM; further: potency means the concentration at half of the fitted maximal effect). Particulars: purified GBA, blue fluorogenic substrate, 40 min. The gist of the method:
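Normal human glucocerebrosidase (0.2 nM) with blue fluorogenic substrate (80 uM final) in citrate/phosphate pH 5.9 with 10mM sodium taurocholate, 0.01% tween-20; 40 min RT, NaOH/glycine stop; fluorescence Ex 365/Em 440; AC50 from a titration from 0.6 nM upwards.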

Experiment [2] can be described thus: AP1 Signaling Pathway (AID 357; active means well fitted curve in either direction with a large enough effect, not every such curve was filed as active; further: on the % scale 0 is the no-effect control and ±100 the full control effect). Particulars: ME-180 AP-1-bla reporter, EGF-induced, beta-lactamase ratio, 5 h; at 7.69 µM (top of the series) unless noted. The gist of the method: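 Read-out was the 460nm/530nm emission ratio (excitation 405nm) after CCF4 loading for 2.5 hours at room temperature. Cells carried an AP-1-driven beta-lactamase reporter, were stimulated with EC50 EGF plus compound for 5 hours, and AC50 values came from titrations.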

Experiment [3] concerns the target Cytochrome P450 1A2 (Homo sapiens) (UniProt P05177). The experiment is described as follows: p450-cyp1a2 (AID 410; calls by dose curve; further: potency means the concentration at half of the fitted maximal effect). Particulars: recombinant CYP1A2, luciferin-ME demethylation, luminescence; series mostly up to 57 µM. In short, it runs like this:
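Luminescent demethylation readout: Luciferin-ME (100uM, equal to Km) turned over by 20nM CYP1A2 for 60 min at room temperature after NADPH regeneration addition, following 10 min compound preincubation. Normalization used 57 uM furafylline as full inhibition.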

The nature of experiment [4]: NFAT Signaling Pathway (AID 444; active means well fitted curve in either direction with a large enough effect, not every such curve was filed as active;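 further: carbachol stimulus at about its EC50 of 1 µM final; on the % scale 0 is the no-effect control and ±100 the full control effect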). To be noted: Jurkat NFAT-bla M1, carbachol, beta-lactamase ratio, 5 h; at 7.69 µM (top of the series) unless noted. The gist of the method:
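Jurkat cells carrying an NFAT-driven β-lactamase reporter and co-transfected muscarinic M1 receptor were treated with compound plus carbachol (1 uM final, an EC50 level) for 5 h at 37 °C. CCF4 loading followed for 1 h at RT; 460/530 nm ratio gave %activity.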

Experiment [5] in a line: Stat Signaling Pathway (AID 446; active means well fitted curve in either direction with a large enough effect, not every such curve was filed as active;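 further: ME-180 cervical cancer cells given 40 pM IL-6 alongside compound; SIE-controlled beta-lactamase reporter measured as 460/530 nm FRET emission ratio; on the % scale 0 is the no-effect control and ±100 the full control effect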). Particulars: ME-180 SIE beta-lactamase reporter, IL-6 stimulated, 5 h; at 7.69 µM (top of the series) unless noted. The gist of the method:
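Overnight-plated ME-180 cells bearing a STAT Inducible Element beta-lactamase reporter; 5 h co-exposure to compound and 40 pM IL-6; values normalized to 300 pM IL-6 and 125 nM JAK inhibitor controls.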

In experiment [6] the target is Glucocorticoid receptor (Homo sapiens) (UniProt P04150). The experiment is described as follows: GR-GFP Redistribution (AID 450;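 active means compounds whose dose series gives a full or clear partial fitted curve of increased nuclear translocation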; further: potency means the concentration at half of the fitted maximal effect). To be noted: U2OS GR-GFP nuclear translocation, laser cytometry, 2 h.
Experiment [7] has the same target. Put plainly: GR-EFC Redistribution (AID 451; calls by dose curve; further: potency means the concentration at half of the fitted maximal effect). To be noted: CHO-K1 GR-EFC translocation, beta-gal luminescence, 2 h. The gist of the method:
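CHO-K1 cells stably expressing nuclear-localized β-gal enzyme acceptor and GR fused C-terminally to the enzyme donor fragment; ligand-driven nuclear translocation restores β-gal by complementation. Compounds titrated up to 46 uM final, 2 h at 37 °C; luminescence read.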

Experiment [8] concerns the target Mitogen-activated protein kinase 10 (Mus musculus) (UniProt Q61831). The experiment is described as follows: JNK3 AlphaScreen Assay (AID 530; active means well fitted curve in either direction with a large enough effect, not every such curve was filed as active;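 further: kinase came from lysate of stimulated human HepG2 cells; on the % scale 0 is the no-effect control and ±100 the full control effect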). Particulars: JNK3 lysate, c-Jun phosphorylation; series mostly up to 57.1 µM. The gist of the method: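 Phosphorylation of biotinylated GST-cJun(1-79) at Ser73 is measured by AlphaScreen proximity luminescence. Enzyme is JNK3 in HepG2 lysates activated with interleukin-1beta and tumor necrosis factor alpha; ATP is 10 uM final.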
(Bead proximity is the source of the signal in Alpha formats.)

Experiment [9] concerns the target 3',5'-cyclic-AMP phosphodiesterase 4B (Homo sapiens) (UniProt Q07343). Put plainly: qHTS Assay for Inhibitors of PDE-IV (AID 607; active means well fitted activation curve with a large enough effect in the main read-out, with a control signal flat, not every such curve was filed as active; further: % of control where 0% means no effect). To be noted: HEK293 ACTOne CNG channel cells, membrane potential fluorescence; series mostly up to 22.9 µM. The gist of the method:
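Live HEK293 cells with a modified cyclic nucleotide-gated (CNG) channel report intracellular cAMP via membrane-potential dye fluorescence (ex 535/em 590 nm). Endogenous PDE-IV was targeted. Compounds were tested at up to 22.9 uM final; RO 20-1724 100 uM served as control.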

A short description of experiment [10]: qHTS Assay for Lipid Storage Modulators (AID 1519; calls by dose curve). To be noted: Drosophila S3 cells, BODIPY lipid droplet/cell ratio, laser cytometry, cells loaded with oleic acid; for activity change, negative = inhibition: at 57.5 µM (top of the series). In short, it runs like this: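 Cells seeded at 5,000 per well were treated with compounds over a concentration series and loaded with oleic acid (400 uM, as added). Lipid droplet fluorescence (488 nm excitation, 500-530 nm channel) was read by laser-scanning cytometry and normalized to 20 uM Triacsin C.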
(In general: In qHTS, concentration-response curves come from the screen itself.)

For experiment [11], the target named is Dual specificity protein kinase CLK4 (Homo sapiens) (UniProt Q9HAZ1). Put plainly: qHTS Assay for Inhibitors of CDC-like Kinase 4 (ADP-Glo Assay) (AID 1771). Further: potency means the concentration at half of the fitted maximal effect; nearly all actives have a fitted effect of over 70% in size. Particulars: recombinant CLK4, ADP-Glo luminescence; series mostly up to 80 µM. The gist of the method:
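ADP production was read by ADP-Glo luminescence after residual ATP depletion, following 1 h room-temperature reaction of 25 nM Clk4, 1 uM ATP and 100 uM RS peptide with MgCl2, EGTA, DTT and Triton X-100.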

The target of experiment [12] is Ubiquitin carboxyl-terminal hydrolase 1 (Homo sapiens) (UniProt O94782). The experiment is described as follows: Inhibitors of USP1/UAF1: Pilot qHTS (AID 504865).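 Further: rhodamine fluorescence freed from ubiquitin-rhodamine substrate followed over time; top concentration of the series differs between compounds; on the % scale 0 is the no-effect control and ±100 the full control effect; nearly all actives have a fitted effect of over 35% in size.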 To be noted: purified USP1/UAF1, Ub-rhodamine cleavage fluorescence; series mostly up to 54.9 µM. In short, it runs like this:
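Kinetic fluorescence assay: 1nM USP1/UAF1, 15 min compound preincubation, then 150nM Ub-Rho; 480/540 nm.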

The nature of experiment [13]: Primary qHTS for small molecule stabilizers of the endoplasmic reticulum resident proteome: Secreted ER Calcium Modulated Protein (SERCaMP) assay (AID 1508630). Further: on the % scale 0 is the no-effect control and ±100 the full control effect. To be noted: SH-SY5Y GLuc-SERCaMP (Gaussia luciferase released on ER calcium loss) secretion, thapsigargin, luminescence; series mostly up to 38.4 µM. In short, it runs like this:
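The SH-SY5Y reporter protocol was run at 3 concentrations up to 38.3 uM (primary) or 11 concentrations (follow-up): 16 h compound, 100 nM thapsigargin for 4 h, then extracellular luciferase luminescence.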

For experiment [14], the target named is Cytochrome P450 3A4 (Homo sapiens) (UniProt P08684). The experiment is described as follows: qHTS Assay for Activators of Cytochrome P450 3A4 (AID 885). Further: nearly all actives have a fitted effect of over 65% in size. To be noted: recombinant CYP3A4, Luciferin-PPXE luminescence, 60 min; series mostly up to 57.1 µM. In short, it runs like this:
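Using 20nM recombinant human CYP3A4 in potassium phosphate (200mM), substrate Luciferin-PPXE at 25uM, luminescent luciferin detection followed a 60-min RT NADPH reaction; data scaled to 57 uM ketoconazole.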

The target in experiment [15] is Dual specificity protein kinase CLK4 (Homo sapiens) (UniProt Q9HAZ1). Put plainly: qHTS Assay for Inhibitors of CDC-like Kinase 4 (ADP-FP Assay) (AID 1795). Further: nearly all actives have a fitted effect of over 60% in size. Further: potency means the concentration at half of the fitted maximal effect. To be noted: Transcreener ADP fluorescence polarization; series mostly up to 50 µM. The gist of the method:
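Inhibition of ADP formation by 6.25 nM Clk4 is measured using 1 uM ATP and 100 uM RS repeat peptide over one hour. Produced ADP displaces a fluorescent tracer from antibody, lowering polarization.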

Experiment [16] is described as follows: qHTS Assay for Identification of Small Molecule Agonists for Hypoxia Response Element Signaling Pathway (AID 914; active means well fitted activation curve with a large enough effect in the signal ratio, with a control signal flat, not every such curve was filed as active; the % refers to the signal ratio; further: potency means the concentration at half of the fitted maximal effect). Particulars: ME-180 (cervical carcinoma) HRE-bla reporter, beta-lactamase ratio, CoCl2, 17 h; activation: stronger effect = higher value. In short, it runs like this: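 Compounds in a titration series were added to ME-180 reporter cells alongside an EC50 level of CoCl2. After 17 hours, beta-lactamase activity was read as the 460nm/530nm emission ratio of CCF4, giving AC50 values.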

Experiment [17] concerns the target Cytochrome P450 3A4 (Homo sapiens) (UniProt P08684). The experiment is described as follows: qHTS Assay for Inhibitors and Substrates of Cytochrome P450 3A4 (AID 884). Further: potency means the concentration at half of the fitted maximal effect; nearly all actives have a fitted effect of over 50% in size. To be noted: recombinant CYP3A4, Luciferin-PPXE luminescence; series mostly up to 57.1 µM. In short, it runs like this:
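Luminescent readout of luciferin produced by CYP3A4 (20 nM) dealkylation of Luciferin-PPXE, 25 uM (its KM). NADPH-driven reaction ran 60 min at RT after 10 min compound preincubation; data scaled to 57 uM ketoconazole as 100% inhibition.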

Experiment [18] has as its target Cytochrome P450 2C19 (Homo sapiens) (UniProt P33261). The experiment is described as follows: qHTS Assay for Inhibitors and Substrates of Cytochrome P450 2C19 (AID 899). Further: potency means the concentration at half of the fitted maximal effect; nearly all actives have a fitted effect of over 60% in size. Particulars: recombinant CYP2C19, luciferin-H EGE luminescence; series mostly up to 57.1 µM. In short, it runs like this: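 In 50mM KPO4, the reaction held 5nM enzyme and KM-level (10uM) Luciferin-H EGE; it ran 60 min at 37C after NADPH regeneration and a 10 min compound preincubation. Luminescence values were scaled to 57uM ketoconazole as complete inhibition.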

The mark [19] stands for this setting: measured here: cell count channel max response.
[20] abbreviates: measured here: lipid channel max response.

Results filed as inconclusive are left out. Calls of active or inactive are those of the source. Unless noted, the call rests on the fitted dose curve; in most records, active means well fitted curve in the direction sought with a large enough effect; inconclusive means small, poorly fitted or top-dose-only effect, or another doubt; inactive means no such curve, though single readings can be large; an effect the other way counts as inactive or inconclusive. Bounds are passed on as bounds.

The record followed here is PubChem BioAssay (NCATS).

Chain of Lysosomal acid glucosylceramidase (Homo sapiens) (P04062 whole entry, looked up): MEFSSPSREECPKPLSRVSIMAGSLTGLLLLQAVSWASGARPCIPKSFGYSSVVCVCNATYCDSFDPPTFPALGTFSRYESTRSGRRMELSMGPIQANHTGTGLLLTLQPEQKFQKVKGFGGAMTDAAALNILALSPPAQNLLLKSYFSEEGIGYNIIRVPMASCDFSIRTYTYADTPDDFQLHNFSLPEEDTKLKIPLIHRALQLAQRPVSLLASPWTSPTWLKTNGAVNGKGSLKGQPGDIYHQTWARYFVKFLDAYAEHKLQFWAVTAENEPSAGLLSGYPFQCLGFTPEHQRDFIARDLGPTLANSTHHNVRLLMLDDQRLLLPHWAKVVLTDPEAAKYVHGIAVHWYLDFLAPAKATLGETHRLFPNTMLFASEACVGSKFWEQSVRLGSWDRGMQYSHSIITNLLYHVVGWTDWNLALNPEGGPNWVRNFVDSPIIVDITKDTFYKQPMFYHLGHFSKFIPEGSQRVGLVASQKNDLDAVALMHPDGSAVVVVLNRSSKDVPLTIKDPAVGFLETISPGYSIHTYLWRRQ
Chain of Glucocorticoid receptor (Homo sapiens) (P04150 whole entry, looked up): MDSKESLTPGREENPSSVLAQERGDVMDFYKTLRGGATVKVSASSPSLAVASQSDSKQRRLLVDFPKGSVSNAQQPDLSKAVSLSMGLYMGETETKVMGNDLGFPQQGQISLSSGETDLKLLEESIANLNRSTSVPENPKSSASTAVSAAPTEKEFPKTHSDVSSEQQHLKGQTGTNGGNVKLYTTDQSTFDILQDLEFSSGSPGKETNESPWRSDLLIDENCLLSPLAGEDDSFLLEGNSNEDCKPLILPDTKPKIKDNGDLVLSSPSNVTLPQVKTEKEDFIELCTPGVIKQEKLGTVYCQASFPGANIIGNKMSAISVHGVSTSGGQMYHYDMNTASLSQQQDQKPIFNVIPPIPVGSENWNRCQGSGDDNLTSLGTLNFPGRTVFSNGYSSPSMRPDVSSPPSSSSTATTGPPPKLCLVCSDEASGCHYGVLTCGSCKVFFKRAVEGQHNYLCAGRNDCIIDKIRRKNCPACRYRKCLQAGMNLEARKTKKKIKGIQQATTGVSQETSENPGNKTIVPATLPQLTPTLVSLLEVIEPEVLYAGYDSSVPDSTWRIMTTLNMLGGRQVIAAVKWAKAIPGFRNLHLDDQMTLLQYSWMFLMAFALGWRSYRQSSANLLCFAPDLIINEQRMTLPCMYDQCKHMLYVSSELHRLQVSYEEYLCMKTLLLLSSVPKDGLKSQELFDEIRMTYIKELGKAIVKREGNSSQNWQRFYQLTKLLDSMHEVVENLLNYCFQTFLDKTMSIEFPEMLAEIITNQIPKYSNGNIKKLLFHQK
Chain of Ubiquitin carboxyl-terminal hydrolase 1 (Homo sapiens) (O94782 whole entry, looked up): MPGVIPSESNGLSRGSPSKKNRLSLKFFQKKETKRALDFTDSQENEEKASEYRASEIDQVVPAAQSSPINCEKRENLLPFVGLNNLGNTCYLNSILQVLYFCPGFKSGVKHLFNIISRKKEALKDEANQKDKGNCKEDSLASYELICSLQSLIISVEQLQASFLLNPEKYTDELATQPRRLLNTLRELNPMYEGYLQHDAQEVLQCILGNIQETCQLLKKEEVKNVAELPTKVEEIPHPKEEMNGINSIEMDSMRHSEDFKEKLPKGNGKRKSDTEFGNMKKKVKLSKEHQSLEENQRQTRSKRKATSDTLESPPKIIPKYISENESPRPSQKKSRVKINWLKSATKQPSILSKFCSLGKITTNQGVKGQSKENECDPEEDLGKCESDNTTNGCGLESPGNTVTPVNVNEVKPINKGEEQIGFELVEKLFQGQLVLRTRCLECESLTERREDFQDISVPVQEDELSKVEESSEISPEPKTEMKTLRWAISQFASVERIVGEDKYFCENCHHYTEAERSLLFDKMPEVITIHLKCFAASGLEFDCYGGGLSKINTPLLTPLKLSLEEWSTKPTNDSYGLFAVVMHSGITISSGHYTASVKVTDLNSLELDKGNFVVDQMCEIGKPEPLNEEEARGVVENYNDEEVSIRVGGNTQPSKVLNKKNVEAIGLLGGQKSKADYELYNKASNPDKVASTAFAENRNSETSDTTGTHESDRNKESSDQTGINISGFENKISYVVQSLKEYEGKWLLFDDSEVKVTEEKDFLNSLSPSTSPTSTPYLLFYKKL
Chain of 3',5'-cyclic-AMP phosphodiesterase 4B (Homo sapiens) (Q07343 whole entry, looked up): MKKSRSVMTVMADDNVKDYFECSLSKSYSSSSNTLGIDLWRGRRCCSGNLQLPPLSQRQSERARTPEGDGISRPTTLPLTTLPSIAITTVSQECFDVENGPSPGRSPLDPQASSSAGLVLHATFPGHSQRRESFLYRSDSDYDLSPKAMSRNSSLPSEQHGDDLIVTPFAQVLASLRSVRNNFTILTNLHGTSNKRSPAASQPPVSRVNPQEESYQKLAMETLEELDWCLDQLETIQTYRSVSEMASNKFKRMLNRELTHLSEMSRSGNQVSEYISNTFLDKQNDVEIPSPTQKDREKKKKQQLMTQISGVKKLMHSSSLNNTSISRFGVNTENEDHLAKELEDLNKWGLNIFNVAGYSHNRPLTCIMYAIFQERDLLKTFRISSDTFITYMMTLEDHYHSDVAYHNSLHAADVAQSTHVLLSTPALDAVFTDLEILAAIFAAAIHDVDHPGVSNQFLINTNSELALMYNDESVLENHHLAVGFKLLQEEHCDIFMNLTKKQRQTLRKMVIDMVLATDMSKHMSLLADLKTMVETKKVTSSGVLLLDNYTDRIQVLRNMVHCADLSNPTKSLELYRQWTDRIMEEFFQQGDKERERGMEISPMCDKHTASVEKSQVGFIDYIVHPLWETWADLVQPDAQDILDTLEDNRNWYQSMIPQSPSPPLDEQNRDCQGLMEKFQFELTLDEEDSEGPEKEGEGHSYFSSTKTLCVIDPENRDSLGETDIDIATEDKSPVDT
Chain of Cytochrome P450 1A2 (Homo sapiens) (P05177 whole entry, looked up): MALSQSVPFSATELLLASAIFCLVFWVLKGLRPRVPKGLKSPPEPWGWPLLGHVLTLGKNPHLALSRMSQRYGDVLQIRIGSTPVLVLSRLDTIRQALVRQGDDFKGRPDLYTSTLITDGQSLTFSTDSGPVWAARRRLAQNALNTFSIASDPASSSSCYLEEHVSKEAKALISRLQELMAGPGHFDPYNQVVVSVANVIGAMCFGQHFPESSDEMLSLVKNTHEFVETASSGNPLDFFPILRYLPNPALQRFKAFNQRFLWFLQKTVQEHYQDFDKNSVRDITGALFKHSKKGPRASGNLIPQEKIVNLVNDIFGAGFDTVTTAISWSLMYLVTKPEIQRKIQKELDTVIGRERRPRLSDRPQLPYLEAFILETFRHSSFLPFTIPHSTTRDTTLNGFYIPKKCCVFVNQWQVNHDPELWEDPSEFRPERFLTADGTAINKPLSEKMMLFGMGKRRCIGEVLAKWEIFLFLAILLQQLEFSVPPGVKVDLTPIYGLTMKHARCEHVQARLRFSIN
Chain of Cytochrome P450 3A4 (Homo sapiens) (P08684 whole entry, looked up): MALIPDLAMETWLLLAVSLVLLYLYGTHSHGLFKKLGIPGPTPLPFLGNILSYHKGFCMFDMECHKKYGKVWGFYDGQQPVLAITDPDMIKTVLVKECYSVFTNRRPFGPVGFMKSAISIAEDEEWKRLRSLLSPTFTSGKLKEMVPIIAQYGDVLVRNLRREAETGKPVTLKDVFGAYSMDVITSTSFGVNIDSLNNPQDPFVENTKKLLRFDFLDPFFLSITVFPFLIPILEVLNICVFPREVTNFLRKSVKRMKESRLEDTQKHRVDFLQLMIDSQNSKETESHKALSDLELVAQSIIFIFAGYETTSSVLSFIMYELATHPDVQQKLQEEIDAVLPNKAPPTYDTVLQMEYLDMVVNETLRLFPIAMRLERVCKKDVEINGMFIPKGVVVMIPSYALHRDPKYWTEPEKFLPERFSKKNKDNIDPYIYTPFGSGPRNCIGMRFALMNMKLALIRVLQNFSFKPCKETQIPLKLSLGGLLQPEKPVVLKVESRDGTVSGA
Chain of Dual specificity protein kinase CLK4 (Homo sapiens) (Q9HAZ1 whole entry, looked up): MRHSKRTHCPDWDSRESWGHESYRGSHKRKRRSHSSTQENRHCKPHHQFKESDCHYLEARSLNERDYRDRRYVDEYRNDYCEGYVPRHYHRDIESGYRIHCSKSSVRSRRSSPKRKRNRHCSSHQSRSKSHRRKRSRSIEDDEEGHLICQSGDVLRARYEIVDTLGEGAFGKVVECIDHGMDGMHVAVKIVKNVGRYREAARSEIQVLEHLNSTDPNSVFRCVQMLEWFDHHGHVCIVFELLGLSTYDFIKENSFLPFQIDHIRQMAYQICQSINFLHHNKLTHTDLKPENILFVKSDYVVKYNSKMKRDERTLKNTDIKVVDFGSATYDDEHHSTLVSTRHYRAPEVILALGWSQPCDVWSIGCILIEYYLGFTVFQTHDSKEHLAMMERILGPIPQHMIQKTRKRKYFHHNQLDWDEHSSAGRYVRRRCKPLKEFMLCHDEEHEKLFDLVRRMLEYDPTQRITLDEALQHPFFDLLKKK
Chain of Cytochrome P450 2C19 (Homo sapiens) (P33261 whole entry, looked up): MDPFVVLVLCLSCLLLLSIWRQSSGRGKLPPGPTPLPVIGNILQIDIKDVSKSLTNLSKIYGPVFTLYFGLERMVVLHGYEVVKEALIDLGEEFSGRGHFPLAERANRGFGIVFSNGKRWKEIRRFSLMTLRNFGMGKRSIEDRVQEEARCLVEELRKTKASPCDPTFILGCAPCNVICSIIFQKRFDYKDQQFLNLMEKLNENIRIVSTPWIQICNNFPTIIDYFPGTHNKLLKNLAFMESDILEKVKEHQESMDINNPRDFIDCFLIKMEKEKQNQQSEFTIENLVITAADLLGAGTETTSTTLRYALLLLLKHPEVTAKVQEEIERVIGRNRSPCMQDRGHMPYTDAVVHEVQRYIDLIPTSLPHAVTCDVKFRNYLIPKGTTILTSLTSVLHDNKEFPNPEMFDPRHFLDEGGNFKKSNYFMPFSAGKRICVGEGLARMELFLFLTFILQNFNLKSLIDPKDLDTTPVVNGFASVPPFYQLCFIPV

For `Cc1noc(C)c1-c1ccc2ncnc(NC3CCNCC3)c2c1`, the Potency in experiment [1] is > 11.4 µM (inactive); in experiment [3] it was 31.6 µM (active); in experiment [6], > 46 µM (inactive); in [7], > 46 µM (inactive); in experiment [11], 25.1 µM (active). Also, the activity change, negative = inhibition in [2] was 17.3% (inactive); in experiment [4], -27.4% (inactive); in experiment [10], 2.83% (inactive). In addition, the activity, negative = inhibition in experiment [5] was 10.3% (inactive). In addition, the call in experiment [8] was inactive. The Potency entry in experiment [9], in experiment [12] and in experiment [13] was “inactive” each time. In addition, the max response was 3.61% in [10] (setting [19]) and 2.68% in [10] (setting [20]).

For `CS(=O)(=O)Nc1cccc(-c2ccc3ncnc(N4CCNCC4)c3c2)c1`, the Potency in [1] was > 11.4 µM (inactive); in experiment [3], 12.6 µM (active); in [6] it was > 46 µM (inactive); in experiment [7], > 46 µM (inactive); in experiment [11], 15.8 µM (active); in experiment [15], 5.01 µM (active). Moreover, the figures for the activity change, negative = inhibition in [2], in experiment [4] and in [10] were -1.37% (inactive), 23.1% (inactive) and 5.65% (inactive), respectively. Moreover, the activity, negative = inhibition in experiment [5] is -16.8% (inactive). The result in experiment [8] was inactive. Also, the Potency entry in experiment [9], in experiment [14], in experiment [12] and in [13] was “inactive” each time. Besides, the max response was 18.2% in experiment [10] (setting [19]) and 22.6% in experiment [10] (setting [20]).

As for `CN1CCN(c2ncc3nc(-c4cccs4)c(=O)n(CCC#N)c3n2)CC1`, the Potency in [3] is 15.8 µM (active); in experiment [6], > 9.22 µM (inactive); in experiment [7], > 46 µM (inactive); in experiment [16], 3.16 µM (active). Besides, the compound was called inactive in experiment [8]. Moreover, the Potency result in experiment [9], in experiment [14], in [15] and in [13] was “inactive” in each case. In addition, in [10], the activity change, negative = inhibition is 0.733% (inactive). Further, the values for the max response in [10] (setting [19]) and in experiment [10] (setting [20]) were 11.3% and 9.27%, respectively.

On to `COc1cccc(-c2cncnc2Nc2ccc(F)cc2)c1`, for which the Potency in [1] is > 11.4 µM (inactive); in experiment [6] it was > 46 µM (inactive); in [7], > 46 µM (inactive); in [17], 0.794 µM (active); in experiment [18] it was 0.398 µM (active). Moreover, the activity change, negative = inhibition in [2] was -13.2% (inactive); in experiment [4], 13.9% (inactive); in experiment [10], 9.47% (inactive). Besides, the activity, negative = inhibition in experiment [5] is -10.1% (inactive). Also, in experiment [8], the call was inactive. Further, the Potency result in [14], in [15] and in experiment [13] was “inactive” each time. Also, the max response amounted to 6.55% in experiment [10] (setting [19]) and 18.7% in experiment [10] (setting [20]).

As for `CCNc1ncc2nc(C)c(=O)n(Cc3cccs3)c2n1`, the Potency is > 11.4 µM (inactive) in [1], 2 µM (active) in experiment [3], > 9.22 µM (inactive) in [6] and > 46 µM (inactive) in experiment [7]. In addition, the results for the activity change, negative = inhibition in experiment [2], in experiment [4] and in experiment [10] were 19% (inactive), -12.9% (inactive) and 6.19% (inactive), respectively. For the same compound, in experiment [5], the activity, negative = inhibition is -7.43% (inactive). The outcome in experiment [8] was inactive. Moreover, the Potency result in experiment [14], in experiment [15], in [12] and in experiment [13] was “inactive” each time. Also, the results for the max response in [10] (setting [19]) and in experiment [10] (setting [20]) were -9.24% and -5.88%, respectively.

Turning to `Cn1c(=O)c(-c2cccs2)nc2cncnc21`, the Potency in experiment [1] is > 11.4 µM (inactive); in experiment [3], 1.26 µM (active); in [6], > 9.22 µM (inactive); in experiment [7], > 46 µM (inactive); in experiment [17] it was 7.94 µM (active). The activity change, negative = inhibition in experiment [2] is 16% (inactive); in experiment [4], 2.85% (inactive); in experiment [10], 2.77% (inactive). In experiment [5], the activity, negative = inhibition was -17.1% (inactive). Also, the call in experiment [8] was inactive. Besides, the Potency entry in [9], in experiment [14], in experiment [15], in [12] and in experiment [13] was “inactive” each time. Also, the max response came to 18.7% in [10] (setting [19]) and 19.2% in experiment [10] (setting [20]).
